# Measured values reported in PubChem BioAssay.
# “And” between values parts separate entries of the source, which are not always exact repeats. Identical values can stand only once. The source made the active and inactive calls. Unless noted, the rule behind the calls is not given here.
# Tests used:
# [1] = tested on: Aerobactin synthetase IucA (Klebsiella pneumoniae); experiment: IucA aerobactin synthetase inhibitors, biochemical, Tocris library, absorbance (AID 1345561); settings: purified IucA enzyme assay, absorbance (OD) read-out; stronger effect = lower value;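 tested at 8 µM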;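 note: 100% = enzyme without compound and 0% = no enzyme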
# [2] = sensitizers of A549 cells to miR-34 induction, primary screen, imaging, A549 dox-inducible miR-34, nuclei and caspase counts (AID 1347080;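 active = compounds whose cell count with miR-34 switched on is under 0.7 times the count with it off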); settings: A549 miR-34 inducible, Hoechst nuclei count, 48 h
# [3] = viability rescue of complex I mutant cybrids, primary screen, cell-based, galactose medium, ATP luminescence (AID 1645843;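 active = z-score of at least 1.8 in each of two replicates, scored against plate mean and spread of sample wells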;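 note: positive z means more ATP and so rescue of galactose-driven cybrid death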); settings: complex I mutant cybrid cells, 72 h, stronger effect = higher value
# [4] = circadian clock period modulators, cell-based, LOPAC library, luminescence reporter (AID 2774); settings: circadian reporter cells, at 7 µM, actives lie on both sides;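 note: values are relative to mean of DMSO wells on each plate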
# [5] = tested on: Hepatitis C virus NS3 helicase; experiment: HCV NS3 helicase inhibitors, primary screen, biochemical, fluorescence polarization, LOPAC1280 library (AID 687035; in the data active = inhibition above about 37%); settings: Purified HCV NS3 helicase, Cy5-dT15 ssDNA binding fluorescence polarization; stronger effect = higher value; concentration not given here
# [6] = Cy5 fluorescence quenching or enhancement artefacts, artefact control for HCV NS3 helicase inhibitor project, biochemical, LOPAC1280 (AID 687037); settings: Cy5-DNA-NS3h complex fluorescence interference counterscreen
# [7] = stronger effect = lower value, cell number ratio, induced over uninduced
# [8] = measured here: relative caspase fold change +Dox/-Dox
# [9] = measured here: total cells with miR-34 induction, stronger effect = lower value
# [10] = measured here: total cells without miR-34 induction
SMILES,remaining activity [1],"fold change [2, 7]","fold change [2, 8]","cell count [2, 9]","cell count [2, 10]",z-score [3],period change [4],inhibition [5],fluorescence ratio (interference) [6]
O=C1NN(C(=O)Nc2ccc(Br)cc2)[C@@H](c2ccccc2)[C@@H]1c1ccccc1,127% (inactive),0.887 (inactive),0.737,9100,10300,0.225 (inactive),,,
COc1ccc(-c2nc(C(=O)N3CCN(C)CC3)sc2-c2ccc(OC)cc2)cc1,116% (inactive),0.946 (inactive) and 0.989 (inactive),2.48 and 0.892,5370 and 9040,5680 and 9140,-0.66 (inactive),,,
C[C@@H]1C(=O)OC2[C@H](O)C34[C@H]5C[C@@H](C(C)(C)C)[C@]36[C@@H](OC(=O)[C@@H]6O)O[C@@]4(C(=O)O5)[C@]21O (some centres not stated),112% (inactive),0.923 (inactive),0.53,8430,9140,-0.225 (inactive),,,
N=C(N)S/C=C\C(=O)O,104% (inactive),0.952 (inactive),0.563,8330,8750,-0.28 (inactive),,,
CCOC(=O)C1CSC(Cc2ccc(OCc3ccc([N+](=O)[O-])cc3)cc2)N1 (configuration not stated),95.4% (inactive),0.923 (inactive),1.54,8250,8940,-0.58 (inactive),,,
C[C@@]1(O)[C@H](O)[C@@H](CO)O[C@H]1n1cnc2c(NC3CCCC3)nc(Cl)nc21,118% (inactive),1.01 (inactive),1.12,7690,7600,0.755 (inactive),,,
CCCCCN=c1ccn(Cc2ccccc2)c2ccccc12,114% (inactive),1.09 (inactive),0.778,1550,1420,-0.705 (inactive),,,
NCCCCCCCCCCNS(=O)(=O)c1cccc2c(Cl)cccc12,98.7% (inactive),0.827 (inactive),0.835,5900,7130,-1.11 (inactive),,,
COc1ccc(CN2C(=O)C(=O)c3cc(OC(F)(F)F)ccc32)cc1,114% (inactive),0.793 (inactive),1.39,1960,2480,-1.04 (inactive),,,
NC(Cn1ccc(=O)n(Cc2ccccc2C(=O)O)c1=O)C(=O)O (configuration not stated),98.2% (inactive),0.925 (inactive),1.4,8950,9680,0.13 (inactive),,,
COC(=O)[C@H](Cc1ccc([N+](=O)[O-])cc1)NC(=O)c1cccc2ccccc12,101% (inactive),0.968 (inactive),0.966,9700,10000,-0.13 (inactive),,,
COc1ccc(NC(=O)c2cc(OCCCN(C)C)nn2Cc2ccccc2)cc1,99.8% (inactive),0.937 (inactive),1.3,8250,8810,-0.3 (inactive),,,
CCS(=O)(=O)N1CCC[C@@H]2CN3CCc4cc(OC)ccc4[C@@H]3C[C@@H]21,87.2% (inactive),0.945 (inactive),0.859,8340,8820,0.46 (inactive),,,
CCCc1c(OCC(O)COc2ccc3c(=O)cc(C(=O)O)oc3c2CCC)ccc(C(C)=O)c1O (configuration not stated),110% (inactive),0.998 (inactive),0.8,8250,8260,3.91 (active),,,
O=C(O)/C=C1\CCCc2ccccc2C1O (configuration not stated),103% (inactive),0.917 (inactive),0.874,8860,9660,-0.145 (inactive),,,
COc1ccccc1N1CCN(CCCCN2C(=O)CCC2=O)CC1,103% (inactive),0.855 (inactive),0.698,8300,9700,-0.25 (inactive),,,

SMILES,remaining activity [1],"fold change [2, 7]","fold change [2, 8]","cell count [2, 9]","cell count [2, 10]",z-score [3],period change [4],inhibition [5],fluorescence ratio (interference) [6]
CC1Nc2ccc(Cl)cc2S(=O)(=O)N1 (configuration not stated),102% (inactive),0.919 (inactive),0.718,8550,9300,0.035 (inactive),,,
N[C@H](C(=O)O)c1ccc(C(=O)O)c(O)c1,95.5% (inactive),0.931 (inactive),0.823,8860,9520,-0.145 (inactive),,,
COc1ccc(NS(=O)(=O)c2ccc(I)cc2)cc1N1CCN(C)CC1,112% (inactive),0.956 (inactive),0.589,6570,6870,-0.545 (inactive),,,
c1ccc(C(O[C@@H]2CCCN(CCc3ccc4c(c3)OCO4)C2)c2ccccc2)cc1,119% (inactive),0.989 (inactive),1.1,8350,8440,-0.585 (inactive),,,
CCCc1c(OCCCOc2ccc(OCC(=O)O)cc2)ccc(CC=O)c1O,117% (inactive),0.911 (inactive),0.927,9560,10500,1.5 (inactive),,,
CCC(=O)NC1CCc2cccc(OC)c2C1 (configuration not stated),123% (inactive),1.01 (inactive),0.925,8550,8470,-0.165 (inactive),,,
CCN(CC)CC1CCN(c2ncc3ncnc(Nc4ccc(F)c(Cl)c4)c3n2)CC1,124% (inactive),0.891 (inactive),1.55,1440,1620,-0.675 (inactive),,,
N[C@@H](Cc1cc(-c2ccc(Cl)cc2Cl)cc(CP(=O)(O)O)c1O)C(=O)O,115% (inactive),0.913 (inactive),0.553,8540,9350,0.635 (inactive),,,
OC(CN1CCNCC1)Cn1c2ccc(Br)cc2c2cc(Br)ccc21 (configuration not stated),103% (inactive),1.43 (inactive),0.602,284,198,-0.705 (inactive),,,
COc1ccc(S(=O)(=O)N2c3ccc(Cl)cc3[C@](O)(c3ccccc3Cl)[C@@H]2C(=O)N2CCC[C@H]2C(N)=O)cc1OC,97.7% (inactive),0.908 (inactive),1.22,8610,9480,0.855 (inactive),,,
COC(=O)C1=C(C)NC(C)=C(C(=O)OCCCN2CCC(c3ccccc3)(c3ccccc3)CC2)[C@@H]1c1cccc([N+](=O)[O-])c1,109% (inactive),1.06 (inactive),1.28,310,292,-0.83 (inactive),,,
OC(CCCN1CCN(c2ncc(F)cn2)CC1)c1ccc(F)cc1 (configuration not stated),116% (inactive),0.931 (inactive),0.869,7880,8470,-0.495 (inactive),,,
O=c1oc(-c2ccc(C(F)(F)F)cc2)nn1Cc1cc(Cl)ccc1O,93.9% (inactive),1.02 (inactive),1.81,6380,6280,-0.655 (inactive),,,
Cc1cccc(C)c1NC(=O)C[N+](C)(C)C,109% (inactive),1 (inactive),0.946,9170,9160,-0.035 (inactive),0.05 h (inactive),,
O=C(OCCN1CCCCC1)c1c[nH]c2ccccc12,82.2% (inactive),0.911 (inactive),0.811,9250,10200,0.69 (inactive),-0.005 h (inactive),,
Cc1nc2sccn2c(=O)c1CCN1CCC(=C(c2ccccc2)c2ccc(F)cc2)CC1,120% (inactive),0.974 (inactive),1.11,7180,7370,-0.655 (inactive),-0.05 h (inactive),-1% (inactive),1 (inactive)
